U2OS ROS induce: cancer cell ROS induction; U2OS ROS induction, H2DCF-DA fluorescence; ROS induction (% of piperlongumine), % at 10 µM; actives 2% (n = 46,000); AID 624156; in the data active = ROS induction above about 79%, passing the limit was not always enough; inconclusive = no clear call, values can overlap the other calls
NOMO-1 viab: STK33 inhibitor candidate reducing NOMO-1 cell viability; NOMO-1 AML viability, CellTiter-Glo luminescence, 72 h; inhibition, % (concentration not given with the values); actives 7.5% (n = 37,000); AID 2330; in the data active = inhibition above about 80%; inconclusive = no clear call, values can overlap the other calls
Of the large screens only hits and unclear results are named; the others gave an inactive call. This is one part of a sample in which hits are shown more often than they occur.

Nc1cccc(-c2cc3c(Oc4cccc(O)c4)ncnc3[nH]2)c1	NOMO-1 viab 91.0
C[C@@H]1CCCCO[C@H](CN(C)Cc2ccc(C(F)(F)F)cc2)[C@@H](C)CN([C@H](C)CO)C(=O)c2cc(NS(=O)(=O)c3cccs3)ccc2O1	none
C[C@@H]1CN([C@H](C)CO)C(=O)c2cc(NC(=O)Cc3ccccc3)ccc2O[C@@H]1CN(C)Cc1ccc(Cl)c(Cl)c1	NOMO-1 viab inconclusive
C[C@@H]1CCCCO[C@@H](CN(C)Cc2ccc(C(F)(F)F)cc2)[C@@H](C)CN([C@H](C)CO)C(=O)c2cc(NS(=O)(=O)c3ccc(Cl)cc3)ccc2O1	NOMO-1 viab 111
O=C1O[C@@H](c2ccccc2)[C@@H](c2ccccc2)N2[C@@H](c3ccccc3OCCO)[C@]3(C(=O)Nc4ccccc43)[C@@H](C(=O)N3CCN(c4ncccn4)CC3)[C@H]12	U2OS ROS induce 121.8 (no result: NOMO-1 viab)
O=C(/C=C/c1ccc(O)cc1)OC[C@H]1O[C@@H](Oc2cc(O)c3c(c2)OC(c2ccc(O)cc2)CC3=O)[C@H](O)[C@@H](OC(=O)/C=C/c2ccc(O)cc2)[C@@H]1O (stereo partly drawn)	U2OS ROS induce 165.1, NOMO-1 viab 119.8
C[C@@H]1CN([C@@H](C)CO)C(=O)c2cc(NC(=O)Nc3ccc(F)cc3)ccc2O[C@H]1CN(C)C(=O)Nc1ccc(C(F)(F)F)cc1	none
CC(C)(C)S(=O)(=O)Cc1nc(-c2cccc(F)c2)cs1	none (no result: NOMO-1 viab)
C[C@H]1CN([C@@H](C)CO)C(=O)CCCn2nncc2CO[C@@H]1CN(C)S(=O)(=O)c1ccc(Cl)cc1	none (no result: NOMO-1 viab)
C[C@H](CO)N1C[C@H](C)[C@H](CN(C)S(=O)(=O)c2ccc(Cl)cc2)Oc2c(NC(=O)CCCCCC(=O)Nc3ccccc3N)cccc2C1=O	U2OS ROS induce inconclusive, NOMO-1 viab 119
CCOC(=O)C1CCN(C(c2cccc(Cl)c2)c2c(NC(C)=O)sc3c2CCCC3)CC1 (stereo not drawn)	NOMO-1 viab 109
O=C(NO)c1cccc(C(=O)N/N=C/c2cccnc2Br)c1	none (no result: NOMO-1 viab)
O=C(CSc1nnc(-c2ccccc2Cl)o1)c1ccc2c(c1)OCCO2	none (no result: U2OS ROS induce)
O=C1N[C@@H](Cc2ccccc2)C(=O)N2[C@@H]1C[C@@H](C(=O)NCc1ccc(F)cc1)[C@H]2c1ccc(O)cc1	none (no result: NOMO-1 viab)
COc1ccc(CN(C)C[C@H]2Oc3c(NC(=O)c4ccc(-c5nccs5)cc4)cccc3C(=O)N([C@H](C)CO)C[C@@H]2C)cc1	none
C[C@H]1CN([C@@H](C)CO)C(=O)Cc2cc(NC(=O)C3CCCCC3)ccc2O[C@@H]1CN(C)Cc1ccc2c(c1)OCO2	none
C[C@@H]1CN([C@H](C)CO)C(=O)Cc2cc(NC(=O)Nc3cccc4ccccc34)ccc2O[C@H]1CN(C)C(=O)Nc1ccccc1	none
COc1ccc(S(=O)(=O)N(C)C[C@@H]2OCCCC[C@@H](C)Oc3ccc(NS(=O)(=O)c4cccs4)cc3C(=O)N([C@H](C)CO)C[C@@H]2C)cc1	U2OS ROS induce 115
C[C@H](CO)N1C[C@H](C)[C@@H](CN(C)CC2CC2)Oc2c(NC(=O)CCCCCC(=O)Nc3ccccc3N)cccc2C1=O	NOMO-1 viab 121.1
COC(=O)C(CC#Cc1ccc2c(c1)[C@]1(C(=O)N2)[C@H](C(=O)N2CCc3cc(OC)c(OC)cc3C2)[C@H]2C(=O)O[C@H](c3ccccc3)[C@H](c3ccccc3)N2[C@@H]1c1ccc(O)cc1)C(=O)OC	none (no result: NOMO-1 viab)
CCCC(O)/C(=C/C1=C(C(=O)CC(CC(=O)O)OC(N)=O)C(=O)c2cccc(O)c2C1=O)CC(C(=O)O)[N+](C)(C)C (stereo not drawn)	NOMO-1 viab 108
C[C@@H]1CN([C@@H](C)CO)C(=O)c2cc(NC(=O)Nc3ccc4c(c3)OCO4)ccc2O[C@@H]1CN(C)Cc1ccc2c(c1)OCO2	none
COC(=O)c1c(C)cc2c(c(C)c1=O)OC1(C2)C(C)CCC2C(C)(C)OC(=O)C=CC21C (stereo not drawn)	NOMO-1 viab 106.9
O=C(Nc1sc2c(c1C(=O)NCC1CCCO1)CCC2)c1sc2ccccc2c1Cl (stereo not drawn)	none
Cc1ccc(S(=O)(=O)Nc2cccc3c2O[C@H](CN(C)C)[C@H](C)CN([C@H](C)CO)C3=O)cc1	none
CC(C)CCNC(=O)c1cccc2c1-c1ccccc1C2=O	none
Cc1cc(C(=O)Nc2cccc3c2O[C@H](CN(C)Cc2ccncc2)[C@@H](C)CN([C@@H](C)CO)C3=O)n(C)n1	none
C[C@H]1CN([C@@H](C)CO)C(=O)c2cc(NC(=O)Cc3ccccc3)ccc2O[C@H]1CN(C)Cc1ccc2c(c1)OCO2	NOMO-1 viab 95.2
C[C@H]1CN([C@@H](C)CO)C(=O)c2cccc(NC(=O)CCCCCC(=O)Nc3ccccc3N)c2O[C@@H]1CN(C)S(=O)(=O)c1ccccc1	none
C[C@H]1CN([C@@H](C)CO)C(=O)c2cccc(NC(=O)c3ccncc3)c2O[C@H]1CN(C)Cc1ccc2c(c1)OCO2	none
C[C@@H]1CCCCO[C@H](CN(C)C(=O)Nc2ccc(C(F)(F)F)cc2)[C@@H](C)CN([C@H](C)CO)C(=O)c2cc(NS(=O)(=O)c3cccs3)ccc2O1	none
COc1ccc(-n2c(SCC(N)=O)nnc2-c2cccnc2)cc1	none
COc1ccc(NC(=O)Nc2cccc3c2O[C@@H](CN(C)CC2CC2)[C@H](C)CN([C@H](C)CO)C3=O)cc1	none
C[C@@H]1CCCCO[C@@H](CN(C)Cc2ccncc2)[C@@H](C)CN([C@H](C)CO)C(=O)c2cc(NS(=O)(=O)c3ccc(Cl)cc3)ccc2O1	none
N#C/C(=C\c1ccc(O)c(O)c1)C(=O)Nc1ccccc1	NOMO-1 viab inconclusive
C[C@@H]1CN([C@@H](C)CO)C(=O)c2cccc(NS(=O)(=O)c3ccc(Cl)cc3)c2O[C@@H]1CN(C)S(=O)(=O)c1cccs1	NOMO-1 viab 85
O=C(CCc1ccc(O)cc1)CC(CCc1ccc(O)cc1)O[C@@H]1OC[C@@H](O)[C@H](O)[C@H]1O (stereo partly drawn)	NOMO-1 viab 113
CCc1ccccc1NC(=O)C(C)n1nc([N+](=O)[O-])c(Br)c1C (stereo not drawn)	U2OS ROS induce 111.4
CCOC(=O)c1cc(-c2nnc(-c3cccc(C)c3)o2)c(C)nc1C	none (no result: NOMO-1 viab)
Clc1ccc(Sc2cn[nH]c2-c2ccc3c(c2)OCCO3)cc1	NOMO-1 viab inconclusive
Clc1ccc(C2=NN=C(N3CCCC3)SC2)cc1	NOMO-1 viab 99.1
CCOc1ccccc1C(=O)Oc1c(S(=O)(=O)c2ccc(C)cc2)c(C)nn1-c1ccccc1	NOMO-1 viab 103.3 (no result: U2OS ROS induce)
CCOC(=O)CSc1nc(Nc2ccc(OC)cc2)c2cnc(N(CC)CC)nc2n1	U2OS ROS induce inconclusive, NOMO-1 viab 120
CC(C)(C)C(=O)CSc1ncnc2sc3c(c12)CCCC3	none
O=C(Cn1cnc2sc3c(c2c1=O)CCCC3)NCCC(=O)N1CCN(c2ccc(F)cc2)CC1	none
C[C@@H]1CN([C@@H](C)CO)C(=O)c2cccc(NC(=O)NC3CCCCC3)c2O[C@H]1CN(C)CC1CC1	none
C=CCNC(=O)[C@H]1[C@@H]2C(=O)O[C@@H](c3ccccc3)[C@@H](c3ccccc3)N2[C@@H](c2ccc(OCCO)cc2)[C@]12C(=O)N(C(=O)OCCOC)c1ccc(C#CC3(O)CCCCCC3)cc12	U2OS ROS induce 105 (no result: NOMO-1 viab)
CC(C)=CCOc1c2ccoc2cc2oc(=O)ccc12	none
Cc1ccc2oc(-c3cc(NC(=O)c4ncn[nH]4)ccc3O)nc2c1	U2OS ROS induce 146.5
COc1ccc(S(=O)(=O)N(C)C[C@@H]2Oc3ccc(NC(=O)Nc4ccc(C(F)(F)F)cc4)cc3CC(=O)N([C@H](C)CO)C[C@H]2C)cc1	none
Cn1c(SCC(=O)Nc2ccccc2F)nnc1-c1ccccc1	none
C[C@H]1CN([C@@H](C)CO)C(=O)Cc2cc(NS(C)(=O)=O)ccc2O[C@H]1CN(C)Cc1ccc(Oc2ccccc2)cc1	none
C[C@H](CO)N1C[C@H](C)[C@@H](CN(C)CC2CCCCC2)Oc2ccc(NC(=O)Nc3cccc4ccccc34)cc2C1=O	none

Screening results deposited in PubChem by Broad Institute.
